In the supplement of paper PMC7726561 one finds thermal melting temperature data, which are given here for 47 sequences.

First the molecules themselves.
B1: unnamed (peptide)
chain: VFDKTLAEL
B2: unnamed (peptide)
chain: MFDKDVVML
B3: unnamed (peptide)
chain: FYDLYGGEKF
B4: unnamed (peptide)
chain: MPDDLLTTL
B5: unnamed (peptide)
chain: VFDPVTKL
B6: unnamed (peptide)
chain: IFDGNVAHI
B7: unnamed (peptide)
chain: AHDVDPIEL
B8: unnamed (peptide)
chain: FWDPSVNLF
B9: unnamed (peptide)
chain: IFDRVLTEL
B10: unnamed (peptide)
chain: VYDPSLKTLL
B11: unnamed (peptide)
chain: IYDEVVKL
B12: unnamed (peptide)
chain: AWDKEPVLV
B13: unnamed (peptide)
chain: SFDTGFTSF
B14: unnamed (peptide)
chain: SWDIVVQRV
B15: unnamed (peptide)
chain: LFDDIDHNM
B16: unnamed (peptide)
chain: TFDVSILTI
B17: unnamed (peptide)
chain: LFDLGGQYL
B18: unnamed (peptide)
chain: FLDLTEQEF
B19: unnamed (peptide)
chain: FFEEFGKL
B20: unnamed (peptide)
chain: TFDSTIHF
B21: unnamed (peptide)
chain: LYDLVTEKM
B22: unnamed (peptide)
chain: NFDDIKNGL
B23: unnamed (peptide)
chain: SYDPTIENTF
B24: unnamed (peptide)
chain: VFPKEPVEL
B25: unnamed (peptide)
chain: IYDVQHANL
B26: unnamed (peptide)
chain: HYDPATEEF
B27: unnamed (peptide)
chain: VFDVTAPNTF
B28: unnamed (peptide)
chain: TFDLTVVSY
B29: unnamed (peptide)
chain: RFDESMQVF
B30: unnamed (peptide)
chain: SFDSALQSV
B31: unnamed (peptide)
chain: TYDLQESNV
B32: unnamed (peptide)
chain: SFDPSRTF
B33: unnamed (peptide)
chain: TFDVAPSRLDF
B34: unnamed (peptide)
chain: QYDEAVAQF
B35: unnamed (peptide)
chain: NFDNILNSF
B36: unnamed (peptide)
chain: TFDPMTRQI
B37: unnamed (peptide)
chain: HYDEQQNFF
B38: unnamed (peptide)
chain: AFDLSQVLF
B39: unnamed (peptide)
chain: IFDQSGTYL
B40: unnamed (peptide)
chain: VFDTAIAHL
B41: unnamed (peptide)
chain: SFDLLPREF
B42: unnamed (peptide)
chain: FYEPQKGSIYL
B43: unnamed (peptide)
chain: VLDDKDYFL
B44: unnamed (peptide)
chain: KFDPVGEIL
B45: unnamed (peptide)
chain: YFDDLKGEM
B46: unnamed (peptide)
chain: NYDEHISNF
B47: unnamed (peptide)
chain: AWEERETIL

The first experiment deals with HLA-C*04:01. The experiment in a line: thermal melting temperature (Tm) of peptide-HLA complex; higher = more thermostable pHLA complex. The following applies: C1R-A*02:01. The method, then:
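Endogenous HLA-C*04:01 ligands were detected in the thermostability assays of both the C1R-A*02:01 and C1R-B*07:02 lines. Lysates were heated 10 min at 37-73 °C and pHLA immunoprecipitated with W6/32. Peptides were quantified by DIA-MS and Tm was taken from a logistic sigmoid fit.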
For B1, the thermal melting temperature worked out at 58.9 °C.

For the sequence B2, the thermal melting temperature amounted to 48.9 °C.

Take B3: the thermal melting temperature came out at 48.8 °C.

B4: the thermal melting temperature amounted to 53.1 °C.

For the sequence B5, the thermal melting temperature was determined as 48.3 °C.

For B6, the thermal melting temperature amounted to 59.7 °C.

B7 registered a thermal melting temperature of 45.7 °C.

B8: the thermal melting temperature amounted to 53.7 °C.

On to B9, for which the thermal melting temperature was 51.3 °C.

Sequence B10 yielded a thermal melting temperature of 52.3 °C.

Consider B11, for which the thermal melting temperature turned out to be 54.3 °C.

The sequence B12 returned a thermal melting temperature of 57.8 °C.

For the sequence B13, the thermal melting temperature worked out at 48.1 °C.

Sequence B14 came in with a thermal melting temperature of 46.9 °C.

In the case of B15, the thermal melting temperature is 52.6 °C.

As to B16, the thermal melting temperature is 44.9 °C.

Take B17: the thermal melting temperature came out at 48.8 °C.

In turn, B18 came in with a thermal melting temperature of 59.8 °C.

As for B19, the thermal melting temperature was 44.3 °C.

Take B20: the thermal melting temperature was 55.9 °C.

For B21, the thermal melting temperature was determined as 56.2 °C.

In the case of B22, the thermal melting temperature was determined as 52.1 °C.

B23 registered a thermal melting temperature of 54.9 °C.

Consider B24, for which the thermal melting temperature was determined as 52.4 °C.

Regarding B25, the thermal melting temperature was found to be 50.7 °C.

B26: the thermal melting temperature is 60.2 °C.

As to B27, the thermal melting temperature was found to be 56.1 °C.

For B28, the thermal melting temperature is 53.5 °C.

Consider B29, for which the thermal melting temperature amounted to 55.9 °C.

In turn, B30 showed a thermal melting temperature of 56.4 °C.

On to B31, for which the thermal melting temperature was found to be 57.5 °C.

As to B32, the thermal melting temperature amounted to 53.7 °C.

As to B33, the thermal melting temperature turned out to be 60.1 °C.

Sequence B34 came in with a thermal melting temperature of 56.7 °C.

With B35, the thermal melting temperature was determined as 56.8 °C.

As for B36, the thermal melting temperature amounted to 54.1 °C.

For B37, the thermal melting temperature came out at 53.5 °C.

As to B38, the thermal melting temperature was determined as 56.1 °C.

B39: the thermal melting temperature was 53.4 °C.

Sequence B40 registered a thermal melting temperature of 59 °C.

Turning to B41, the thermal melting temperature turned out to be 54.7 °C.

As to B42, the thermal melting temperature is 60.5 °C.

For B43, the thermal melting temperature worked out at 57 °C.

Sequence B44 yielded a thermal melting temperature of 55.9 °C.

Consider B45, for which the thermal melting temperature is 57.9 °C.

In the case of B46, the thermal melting temperature worked out at 44.8 °C.

For the sequence B47, the thermal melting temperature is 57.8 °C.

The experiment is the same for the next values; noted with them: C1R-B*07:02.
B1: the thermal melting temperature is 59.1 °C.

B2 showed a thermal melting temperature of 54.6 °C.

B3 returned a thermal melting temperature of 48.5 °C.

Consider B4, for which the thermal melting temperature is 63.4 °C.

B5 had a thermal melting temperature of 48.6 °C.

Sequence B6 returned a thermal melting temperature of 59 °C.

Consider B7, for which the thermal melting temperature was found to be 46.9 °C.

B8 gave a thermal melting temperature of 52.4 °C.

With B9, the thermal melting temperature turned out to be 54.7 °C.

Sequence B10 gave a thermal melting temperature of 52.4 °C.

Take B11: the thermal melting temperature stood at 51.6 °C.

Take B12: the thermal melting temperature is 57.6 °C.

B13 yielded a thermal melting temperature of 46.1 °C.

B14: the thermal melting temperature was 49 °C.

On to B15, for which the thermal melting temperature came out at 53.7 °C.

B16 gave a thermal melting temperature of 47.2 °C.

Regarding B17, the thermal melting temperature was found to be 44.5 °C.

Take B18: the thermal melting temperature was 60.6 °C.

With B19, the thermal melting temperature amounted to 46.5 °C.

The sequence B20 registered a thermal melting temperature of 58 °C.

Consider B21, for which the thermal melting temperature was determined as 60.7 °C.

Regarding B22, the thermal melting temperature came out at 50.4 °C.

B23 had a thermal melting temperature of 58.1 °C.

In turn, B24 gave a thermal melting temperature of 52.2 °C.

As for B25, the thermal melting temperature was found to be 53 °C.

B26 gave a thermal melting temperature of 58.2 °C.

Regarding B27, the thermal melting temperature is 61.1 °C.

B28 came in with a thermal melting temperature of 61.8 °C.

Consider B29, for which the thermal melting temperature worked out at 58.5 °C.

In turn, B30 had a thermal melting temperature of 60.7 °C.

B31 showed a thermal melting temperature of 55.5 °C.

For B32, the thermal melting temperature was determined as 52.8 °C.

B33: the thermal melting temperature was determined as 62.2 °C.

Sequence B34 gave a thermal melting temperature of 59.2 °C.

Regarding B35, the thermal melting temperature is 58.7 °C.

In turn, B36 registered a thermal melting temperature of 57 °C.

The sequence B37 yielded a thermal melting temperature of 53.3 °C.

B38 returned a thermal melting temperature of 56.5 °C.

The sequence B39 had a thermal melting temperature of 56.4 °C.

In turn, B40 showed a thermal melting temperature of 58.7 °C.

B41 returned a thermal melting temperature of 55.9 °C.

For B42, the thermal melting temperature is 62.1 °C.

B43 yielded a thermal melting temperature of 42.4 °C.

The sequence B44 yielded a thermal melting temperature of 54.9 °C.

B45 showed a thermal melting temperature of 59.4 °C.

B46: the thermal melting temperature came to 48.9 °C.

B47: the thermal melting temperature turned out to be 56.3 °C.
